15 compounds from PubChem BioAssay (NCI) can be followed below.

Values joined by “and” are separate entries in the source; they are usually repeats but may differ in a detail not shown here. Equal entries are not always repeated. This is part of a sample that, as a whole, favours compounds with a hit. Of some 83,000 tested, about 20% had one in any assay.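 Treatment: one concentration, 48 hours, 96-well format. Scoring: percent growth, with anything below 10 considered active.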 Unmarked numbers belong to inactive results. Active and inactive are the calls of the source.

What all share (test): NCI-60 one-dose screen, 48 h (100 = growth as untreated, 0 = no growth, -100 = all killed)
Holding throughout (conditions): 10 µM unless noted

Test [1] concerns MOLT-4 leukemia.
Test [2] deals with SR leukemia.
For test [3], the system named is RPMI-8226 leukemia.
Test [4] concerns OVCAR-8 ovarian.
Test [5] deals with OVCAR-5 ovarian.
Test [6] deals with OVCAR-4 ovarian.
In test [7] the test system is SK-OV-3 ovarian.
Test [8] has as its system IGROV1 ovarian.
Test [9] deals with OVCAR-3 ovarian.
In test [10] the test system is NCI/ADR-RES ovarian.
Test [11] has as its system T-47D breast.
Test [12] relates to BT-549 breast.
Test [13] deals with MDA-MB-435 melanoma.
Test [14] has as its system SW-620 colon.
Test [15] deals with MCF7 breast.
Test [16] concerns HCT-116 colon.
The test system of test [17] is HCC-2998 colon.
Test [18] has as its system KM12 colon.
The subject of test [19] is HS 578T breast.

As for `CC/C(=C(\c1ccc(OCCN2CCOCC2)cc1)c1ccc(OC(=O)Cc2ccccc2)cc1)c1ccc(Cl)cc1`, the growth in test [1] is 96.7%; in test [2], 95.6%; in [3], 98.8%; in test [4], 107%; in [5] it was 104%; in test [6], 120%. The growth in [7] was 111%; in test [8], 106%; in test [9], 102%; in test [10] it was 105%; in [11], 63.5%; in test [12], 104%. Moreover, the growth was 107% in test [13]; 99.9% in test [14]; 75.8% in [15]; 97.3% in [16]; 106% in test [17]; 101% in test [18].

For the compound `COC(=O)C12C3C4C1C1C2C3C41NC(=O)c1csc([C@@H](C[C@H](C(C)C)N(C)C(=O)[C@@H](NC(=O)[C@H]2CCCCN2C)C2CC2)OC(C)=O)n1` (stereo partly specified), the growth is 19.2% in [1]; 19.1% in [2]; 21.7% in [3]; 18.9% in test [4]; 31.6% in test [5]; 49.9% in test [6]. Besides, the growth in [7] was 7.71% (active); in test [8], 32.7%; in test [9], -4.31% (active); in [10], 40.7%; in [11], 61.4%; in [12] it was -17.2% (active). Moreover, the growth in [13] was -29.7% (active); in test [14] it was 26.1%; in test [15], 18.8%; in test [16], 2.94% (active); in test [17], 28.4%; in [18], 5.25% (active).

As to `CC[C@@H](C)C(=O)O[C@H]1[C@H](O)[C@H]2[C@@H](CN3C[C@@H](C)CC[C@H]3[C@@]2(C)O)[C@@H]2C[C@]34O[C@]5(O)[C@@H](OC(=O)[C@@](C)(O)CC)CC[C@@]3(C)[C@@H]5[C@@H](OC(C)=O)[C@@H](OC(C)=O)[C@H]4[C@@]21O`, the growth was 87.3% in test [1]; 100% in test [2]; 94.1% in test [3]; 94.2% in [4]; 103% in [5]; 95.1% in test [6]. Besides, the growth in test [7] is 93.9%; in test [8] it was 106%; in test [9] it was 106%; in [19], 97.3%; in test [11] it was 97.3%; in test [12], 99.7%. Moreover, the growth is 115% in [13]; 95.2% in test [14]; 98.4% in [15]; 98.1% in test [16]; 87.9% in test [17]; 100% in test [18].

`C/C=C(/C)C(=O)O[C@H]1CC[C@@]2(C)[C@@H]3CC[C@H]4[C@]5(O)C[C@H](O)[C@@]6(O)[C@@H](CN7C[C@@H](C)CC[C@H]7[C@@]6(C)O)[C@]5(O)C[C@@]42O[C@@]13O`: the growth was 112% in test [1]; 97.4% in [2]; 113% in test [3]; 91.9% in test [4]; 103% in [5]; 102% in test [6]. For the same compound, the growth in test [7] was 118%; in test [8], 49.3%; in test [9] it was 120%; in [11] it was 118%; in [13], 108%; in [14], 111%. Also, the growth in test [15] is 98.3%; in [16] it was 47.5%; in test [17] it was 137%; in test [18], 122%.

For `C[C@]12C[C@H](c3ccoc3)OC(=O)[C@H]1CC[C@@]1(C)[C@@H]2[C@H]2C=C[C@]1(O)C(=O)O2`, the growth in [1] is 96%; in test [2] it was 100%; in [3], 95.4%; in [4], 95.3%; in test [5], 104%; in test [6], 93.7%. For the same compound, the growth is 95.7% in [7]; 96% in test [8]; 102% in test [9]; 103% in test [11]; 86.5% in [12]; 98.1% in test [13]. In addition, the growth in test [14] is 109%; in test [15] it was 92.7%; in [16] it was 76.6%; in [17], 103%; in test [18] it was 104%.

`CC(=O)OC1CC2(O)C(CCC3(C)C(c4ccc(=O)oc4)CCC32O)C2(C)CCC(OC3OC(CO)C(O)C(O)C3O)C=C12` (stereo unspecified): the growth in [1] was -19.6% (active); in test [2], -15.3% (active); in [3], -23.3% (active); in [4] it was -55.6% (active); in [5], -73.5% (active); in test [6], -64.4% (active). The growth in [7] is -13.9% (active); in test [8] it was -26.5% (active); in [19] it was -11.3% (active); in test [11] it was -9.39% (active); in [12], -85.4% (active); in test [13] it was -90.2% (active). Besides, the growth in [14] was -67.4% (active); in test [15], -23.4% (active); in test [16] it was -94.3% (active); in [17] it was -63.3% (active); in test [18], -97.8% (active).

Regarding `COc1ccc2c(c1)c(-c1nc(-c3c[nH]c4ncccc34)cs1)cn2CCCCN1CCOCC1`, the growth was -21% (active) in test [1]; -17.5% (active) in test [2]; -5.6% (active) in test [3]; 55.6% in test [4]; 58.3% in [5]; 50.8% in test [6]. Further, the growth in test [7] is 78.2%; in test [8], 36.1%; in test [9], 58.3%; in [11] it was 48%; in test [12] it was 84.2%; in test [13], -59% (active). Besides, the growth in test [14] was -63% (active); in test [15], 18.1%; in test [16] it was 32.5%; in [17], 26.7%; in [18], 16.4%.

On to `Cc1cc2c(cc1-c1ccnc(/C=C/C(=O)O)c1)C(C)(C)CCC2(C)C`, for which the growth was 91.9% in [1]; 77.9% in test [2]; 41.4% in test [3]; 79% in test [4]; 100% in [5]; 104% in test [6]. The growth in test [7] was 98.1%; in test [8] it was 100%; in [19], 59.6%; in test [11], 92.4%; in test [12], 64.5%; in test [13], 92.5%. In addition, the growth in test [14] was 95.9%; in [15] it was 56%; in test [16], 75.1%; in test [18], 86.3%.

For `O=C(CCCN1CCC2(CC1)C(=O)NCN2c1ccccc1)c1ccc(F)cc1`, the growth was 58.5% and 33% in test [1]; 99.2% in test [2]; 103% and 74.8% in test [3]; 91.8% and 76.1% in test [4]; -54.6% (active) in [5]; 103% and 62.4% in test [6]. The growth in test [7] was 102% and 111%; in test [8] it was 73.6% and 29%; in [19], 97.1% and 79.2%; in [11], 45.5% and 23.4%; in test [12] it was 98.2% and 87.2%; in test [13], 99.7% and 93.6%. Also, the growth in test [14] is 84.4% and 68%; in [15], 49.6% and 12%; in test [16], 73.9% and 19.7%; in [17], 104% and 42.3%; in [18], 102% and 86.3%.

As to `CC[C@H](C)[C@H](NC(=O)[C@H]1CCCCN1C)C(=O)N(C)[C@H](C[C@@H](OC(C)=O)c1nc(C(=O)NC23C4C5C2C2C3C4C52C(=O)OC)cs1)C(C)C` (stereo partly specified), the growth was 8.38% (active) in [1]; 2.77% (active) in [2]; 29.2% in [3]; 16.5% in [4]; 55.7% in [5]; 50.3% in test [6]. The growth was 34.4% in test [7]; 21.9% in test [8]; 34.3% in [19]; 10.9% in [10]; 73.3% in test [11]; -36% (active) in test [12]. In addition, the growth in test [13] is -0.902% (active); in [14], 41.9%; in test [15], 13.7%; in [16] it was 7.22% (active); in test [17], 9.29% (active); in [18], -3.83% (active).

In the case of `CC(=O)C(N)Cc1ccccc1` (stereo unspecified), the growth in [1] is 101%; in [2], 93.7%; in test [3], 79.6%; in test [4] it was 91.8%; in [5] it was 105%; in test [6] it was 99.1%. The growth was 83.1% in test [7]; 107% in [8]; 114% in test [9]; 99.4% in [10]; 78.3% in [11]; 96% in test [12]. For the same compound, the growth in [13] was 102%; in test [15], 93.6%; in test [16], 86.3%; in [17], 96.3%; in [18] it was 106%.

Consider `CN(C)c1ccc(C=C2C(=O)NC(=O)NC2=O)cc1`, for which the growth in test [1] is 98.7%; in test [2], 107%; in test [3], 131%; in test [4], 98.5%; in test [5] it was 77.9%; in test [6] it was 116%. Moreover, the growth in test [7] is 109%; in test [9] it was 95.8%; in test [19], 91.7%; in [10], 76.7%; in [11], 76.1%; in [13], 111%. For the same compound, the growth in [14] is 93.4%; in test [15], 100%; in [16] it was 53.9%; in [18], 98.9%.

In the case of `Cc1cc(N)ccc1N`, the growth was 107% in test [1]; 110% in test [2]; 77% in test [3]; 96.1% in test [4]; 96% in test [5]; 104% in test [6]. The growth in test [7] was 99.9%; in test [8], 108%; in [19], 104%; in test [10], 105%; in test [12] it was 90.4%; in test [13], 116%. Moreover, the growth in test [15] is 92.2%; in [16], 91.8%; in test [17] it was 93.2%; in test [18] it was 104%.

Regarding `C[C@]12CCc3sc(Nc4ccc(F)cc4)nc3C1=CC[C@@H]1[C@@H]2CC[C@]2(C)C(=O)CC[C@@H]12`, the growth in test [1] was 15.8%; in [2], 19.5%; in [3], 2.21% (active); in test [4], 68.4%; in test [5], 100%; in [6] it was 76.8%. Moreover, the growth in test [7] was 90%; in [8], 75.2%; in test [19] it was 55.3%; in test [10], 80.3%; in test [11], 80%; in [13] it was 57%. Moreover, the growth in test [14] was 35.4%; in test [15], 20%; in test [16], 17.7%; in test [17], 95.1%; in [18], 72.2%.

Consider `CCCCn1c(=O)c(C(=O)NCc2ccccc2Cl)c(O)c2ccccc21`, for which the growth in test [1] was 58.4%; in [2] it was 60.4%; in test [3] it was 40.1%; in test [4] it was 81.1%; in test [5] it was 109%; in [6] it was 82.4%. For the same compound, the growth is 80.8% in test [7]; 74.9% in [8]; 101% in test [19]; 56.2% in [10]; 85.6% in test [11]; 47.9% in test [12]. For the same compound, the growth in test [13] is 98.5%; in test [14], 78.8%; in test [15], 64.4%; in test [16], 21.4%; in test [17] it was 93.4%; in test [18] it was 83.8%.
